The values that follow come from PubChem BioAssay (Tox21).

Records with an inconclusive call do not appear. Entries that show only a call come without a potency. Unmarked numbers belong to inactive results. Activity calls are given as the source filed them. Calls follow the shape of the full dose curve.

A short description of this test: p53 small molecule agonists, cell-based qHTS assay with human liver microsomes (AID 1963577).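 Also: p53 response element beta-lactamase reporter cells with liver microsomes plus NADPH.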 Put shortly:
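Steps: plate p53RE-bla cells, incubate 5 h at 37 C; add compound in DMSO; add microsomes (0.5 mg/mL final) and NADPH (0.5 mg/mL final); incubate 16 h at 37 C; add LiveBLAzer, 2 h RT; read fluorescence.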

In the case of `O=C(Nc1ccc(Cl)c(Cl)c1)c1cc(Cl)cc(Cl)c1O`, the Potency entry is “inactive”.
On to `O=[N+]([O-])c1cc(C2CCCCC2)c(O)c([N+](=O)[O-])c1`, for which the Potency entry is “inactive”.
For `CCN(CC)c1ccc2c(c1)Oc1cc(N(CC)CC)ccc1C21OC(=O)c2ccccc21`, the Potency entry is “inactive”.
For `O=C(Nc1cccc(C(F)(F)F)c1)c1cc(Br)cc(Br)c1O`, the Potency entry was “inactive”.
Same read-out and setting: the entry for `O=C[C@@H](O)[C@H](O)[C@H](O)CO` is “inactive”; for `CCCCCCNC(=O)n1cc(F)c(=O)[nH]c1=O` it is “inactive”; for `CCCCCCCCCCCCCCC[C@H](O)[C@@H](N)CO` it is “inactive”.
For the compound `c1csc(SSc2cccs2)c1`, the Potency result was “inactive”.
Consider `CCCc1ccccc1O`, for which the Potency entry is “inactive”.
Turning to `Nc1ccc(-c2ccc(F)cc2)cc1`, the Potency result was “inactive”.
Take `CCCOc1sc(C(=O)N2CCC(c3cc(CN)ccc3F)CC2)c(C)c1Br`: the Potency result was “inactive”.
For the compound `O=S(=O)(O)c1cc(S(=O)(=O)O)c2ccc3c(S(=O)(=O)O)cc(S(=O)(=O)O)c4ccc1c2c43`, the activation is -0.621% [at 13.5 µM].
